# Reference: PubChem BioAssay (NCATS)
# Results filed as inconclusive are left out. Active and inactive are the calls of the source. Calls follow the shape of the dose curve; as a rule, active = well fitted inhibition curve with a large enough effect; inconclusive = small, poorly fitted or top-dose-only effect; inactive = flat fitted curve, though single readings scatter. Where a SMILES comes first, the peptide text is derived from it.
# Experiment: Primary qHTS for inhibitors of nuclear receptor binding SET domain protein 2 (NSD2) in an isogenic RCH-ACV NSD2 p.E1099K mutant (9B) (AID 1645876); also: nearly all actives have a fitted effect of over 70% in size
# Settings: RCH-ACV (leukaemia line) NSD2 E1099K (9B) viability, CellTiter-Glo, 72 h; series mostly up to 44.9 µM; activity change, negative = viability loss: at the top concentration
# % is scaled to controls: 0 for no effect and ±100 for the full control effect.
Compound,"activity change, negative = viability loss",outcome
OC[C@H]1O[C@@H](OCCc2ccccc2)[C@H](O[C@@H]2OC[C@@H](O)[C@H](O)[C@H]2O)[C@@H](O)[C@@H]1O,-3.17% [at 17.3 µM] (inactive),–
CC1=C2CC3C(CCC3(C)O)C(C)(O)CC2OC1=O (configuration not stated),-1.06% (inactive),–
C=C(CC/C=C(\C)C(=O)O)C1(O)CC=C(C)CC1 (configuration not stated),3.23% (inactive),–
H-DPPDPDRFYGMM-NH2,–,inactive [at 17.3 µM]
CC(C)(Oc1ccc(-c2nc3cc(Cl)ccc3s2)cc1)C(=O)O,-6.11% (inactive),–
C=C1C2CCC3C(CCC4[C@@]3(C)CCC[C@@]4(C)C(=O)O)(C2)[C@@H]1OC(=O)/C(C)=C\C (some centres not stated),–,inactive [at 17.3 µM]
CC(=O)OCC1OC(O[C@H]2CC[C@]34C[C@]35CC(O)[C@]3(C)[C@@H]([C@H](C)CC/C=C(\C)C(=O)O)C(O)C[C@@]3(C)C5CC[C@H]4C2(C)C)C(O)C(O)C1OC1OCC(O)C(O)C1O (some centres not stated),-5.86% [at 9.23 µM] (inactive),–
CC(=O)/C=C/C1C(C)CC(O[C@@H]2O[C@H](CO)[C@@H](O)[C@H](O)[C@H]2O)CC1(C)C (some centres not stated),–,inactive
CC(=O)/C=C/C1(O)C(C)(C)CC(O)CC1(C)O (configuration not stated),–,inactive
CN(C)c1ccc(C2O[C@@H](c3ccccc3)C[C@H](c3ccccc3)O2)cc1 (some centres not stated),–,inactive
Nc1ccc(-n2nc(C(F)(F)F)cc2C(F)(F)F)cc1,-10.6% (inactive),–
C[C@@H]1C(=O)O[C@H]2[C@H]1CC[C@@]1(C)C(=O)C=C[C@@](C)(O)[C@H]21,–,inactive
COC(=O)C[C@@H]1C(C(=O)O)=CO[C@@H](O[C@@H]2O[C@H](CO)[C@@H](O)[C@H](O)[C@H]2O)/C1=C\COC(=O)/C=C/c1ccc(O)c(OC)c1,–,inactive [at 17.3 µM]
COc1cc(CO)ccc1O[C@@H]1O[C@H](CO)[C@@H](O)[C@H](O)[C@H]1O,-9.04% (inactive),–
CCCO[C@@H]1O[C@H](CO)[C@@H](O)[C@H](O)[C@H]1O[C@@H]1OC[C@@H](O)[C@H](O)[C@H]1O,–,inactive
CSCC[C@H](NC(=O)[C@H](CO)NC(=O)[C@H](CCC(=O)O)NC(C)=O)C(=O)N[C@H](C=O)CC(=O)O (Ac-ESMD-aldehyde),-10.4% [at 9.23 µM] (inactive),–
C[C@]1(OC(=O)/C=C\c2ccc(O)cc2)C[C@@H](O)[C@]2(O)C=CO[C@@H](O[C@@H]3O[C@H](CO)[C@@H](O)[C@H](O)[C@H]3O)C12 (some centres not stated),-8.02% [at 17.3 µM] (inactive),–
